Measurements: publication PMC13494018
A number with no mark means an inactive call. How the calls were made is not given here.

The binders below were run against VTCN1, Q7Z7D3.
VTCN1, Q7Z7D3, sequence (Q7Z7D3 whole entry): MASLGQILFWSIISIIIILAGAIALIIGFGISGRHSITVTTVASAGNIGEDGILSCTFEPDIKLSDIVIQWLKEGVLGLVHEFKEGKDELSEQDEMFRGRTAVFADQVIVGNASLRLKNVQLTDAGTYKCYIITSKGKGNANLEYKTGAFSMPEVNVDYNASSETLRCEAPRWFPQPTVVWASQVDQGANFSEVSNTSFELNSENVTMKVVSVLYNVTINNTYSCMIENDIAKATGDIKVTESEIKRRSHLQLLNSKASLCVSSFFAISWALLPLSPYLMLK

Binder | binding in a display sort
design_598_15ab41e9-cad4-4381-8935-81f74b313fe8_1541_dldesign_0_cycle1_af2pred (protein) AEQEKKDEEYKEKAKKGEELAKKAKERAEKNKDDKGVLGSQAELAEHIAKALKKAAEEASEEVKPELKAAAEKAKKVAKYAEELA | not found
design_598_15ab41e9-cad4-4381-8935-81f74b313fe8_2059_dldesign_0_cycle1_af2pred (protein) GEKEELKEKAKKLKELAKKAVEKAKKAAEENPEAKPLAEKAKELAEEAIKLAEEGTKESLEKAAKILQELREVTAEAEFIARKG | not found
design_599_7ce25d4d-e004-4b84-a16f-baf856d943ab_928_dldesign_0_cycle1_af2pred (protein) AAAKEEAEKRAKKALEEGEKAAKEIEKSNAEEARKIAKEFREKAKELVADPEASPEEKKALAEGAQKAYEAAAEKEAKE | not found
design_598_15ab41e9-cad4-4381-8935-81f74b313fe8_1668_dldesign_0_cycle1_af2pred (protein) KEKVKKELEESKKELEKTLEKIKELVSSLPEEEREALAKGLVDPKTALEAAKKIAEAVGKEGANAAQEAISERRAIEQYEKILE | not found
design_598_15ab41e9-cad4-4381-8935-81f74b313fe8_2343_dldesign_0_cycle1_af2pred (protein) ASEELWKKAQEIATKAVAAAQARYAAEGKYEELDKDIDKIYELAVEAAKEGEEGLKKLEEMRKEAEEAAKKALEAA | not found
design_599_7ce25d4d-e004-4b84-a16f-baf856d943ab_173_dldesign_0_cycle1_af2pred (protein) SEAEKVIEEARKKAEEAREFIKKIREEGGNPEAAELALQALSHFKAAEALAKSGENLESAKKHLEEGKKLLEEAKELYE | not found
design_599_7ce25d4d-e004-4b84-a16f-baf856d943ab_748_dldesign_0_cycle1_af2pred (protein) SKEEIKKQSELMKKATRYVKEAGKAAKVLGEEGKKKVEEMVKLRDQAADSDVETAKKLTEEIEKEAEEVIKKAEEKEK | not found
design_599_7ce25d4d-e004-4b84-a16f-baf856d943ab_378_dldesign_0_cycle1_af2pred (protein) AAAAILAATDAEVAAILAKGAEEIAKAAKEEGPEAAKKVATEVLEKANDVIAEGGVKAGLSAKEISARINAAQKEVRAIAEKAIEAAA | not found
design_598_15ab41e9-cad4-4381-8935-81f74b313fe8_2408_dldesign_0_cycle1_af2pred (protein) ELELLKERAELYERAAKAAEAGKLGAGIRLAAIAEDLIDLELGKKKEKELKASSREEALKILKKEAEKYKAKAKELA | not found
design_599_7ce25d4d-e004-4b84-a16f-baf856d943ab_284_dldesign_0_cycle1_af2pred (protein) AEVEAFKAAAEKYYKKAKEYFEKAKKTGSKSLYLKGASYAELALHNLENAAKAAAAKDPAEGAKLQKELKETKEELDKLYEEARKAAV | binds (active)
design_599_7ce25d4d-e004-4b84-a16f-baf856d943ab_219_dldesign_0_cycle1_af2pred (protein) MDPAELAAAKQAEAEAIIAETKAKAEKYIEEAKKSKKYVEALQYVGRAEVLLDSTVSYLTKNVGPEAGEKAQEIADKTVKEGFEIVKK | not found
design_598_15ab41e9-cad4-4381-8935-81f74b313fe8_2441_dldesign_0_cycle1_af2pred (protein) AKEKAEELAKKAREGIERAERRVEEGKKKSKKDAAIYSYSAAELLDSVAAGIVKELLKEDPELGKKVAEEVEKAREEALKEAEKYES | not found
design_598_15ab41e9-cad4-4381-8935-81f74b313fe8_1784_dldesign_0_cycle1_af2pred (protein) ADEEGKKLVKEKLEEAKKALEKAKAGDKKEALDAASTATRNAHKIEAFAKAVPVSEEVVKLAKEAVKELEKYEEKAAKLLAK | not found
design_598_15ab41e9-cad4-4381-8935-81f74b313fe8_1969_dldesign_0_cycle1_af2pred (protein) AAAAAKKAQAKKLVGLGLFYYLDYLAGGPESSKEKGDAYYAAAAALDPATAAEAKAKADKIAARFKKDVEEAKK | not found
design_598_15ab41e9-cad4-4381-8935-81f74b313fe8_2298_dldesign_0_cycle1_af2pred (protein) SKKAEQTLFRAEALGEAVTEAAEQLDPALGARVRERAKELIERAKKDGTLEAAEKALEEMRRLAEEVRAAIEAA | not found
design_599_7ce25d4d-e004-4b84-a16f-baf856d943ab_347_dldesign_0_cycle1_af2pred (protein) AEAEKAKATADAKKEAKAFAEEAKKKAEEASKGTPEDVKKERDKVAAEFDKKIAEAAGNPEAAAAYAEARHEAKAEYDLAYVKAK | not found
design_598_15ab41e9-cad4-4381-8935-81f74b313fe8_1691_dldesign_0_cycle1_af2pred (protein) DKEAEAKKIEAAAKKNAEAALADAEKAKEYAKAGDKSKAKQYSESAKIYLELAGTAAKKGAGYPTAPEIKKLYEDTKAKVEEILKEA | not found
design_599_7ce25d4d-e004-4b84-a16f-baf856d943ab_290_dldesign_0_cycle1_af2pred (protein) SEARRERLRAEAEEAIEKLKEAAKQAFEAGNGEAALVAVRAAARARRLLADPATVEEGLRVAKEGLEKAEKLLKE | not found
design_598_15ab41e9-cad4-4381-8935-81f74b313fe8_1727_dldesign_0_cycle1_af2pred (protein) SAAQLAASAKGRLLAVADYARAKGISEEAAELAEKAAEADVATAAELAEKAAKLLEEAGDEKLAERARKAAEKLKKAAKE | not found

Binder | binding in a display sort
design_598_15ab41e9-cad4-4381-8935-81f74b313fe8_1677_dldesign_0_cycle1_af2pred (protein) DVAALIAKAAALVDDPSKAAEALKYLVAAREKALSEGDAAALKQIAAVAAEGAKKAPPEYAKGFKLLANTAKSIAEDLEK | not found
design_598_15ab41e9-cad4-4381-8935-81f74b313fe8_1648_dldesign_0_cycle1_af2pred (protein) KKEEAKKELLEKVKKLEEEGEKLLEEKTPKEARAKALEKGKEIMKEAEKAIKDPETKEAGKEAKKKAAEAMAKLYEKAAEKEAKE | not found
design_598_15ab41e9-cad4-4381-8935-81f74b313fe8_1756_dldesign_0_cycle1_af2pred (protein) GFKEEAEKKMEKVLEEAKKASVKEAATIVREAYAELKGIGHLLEKKGKKEEGKFAEEVAKKVLEEGKKIVEEKAAA | not found
design_598_15ab41e9-cad4-4381-8935-81f74b313fe8_2338_dldesign_0_cycle1_af2pred (protein) AEEKAKELYAKGEKLYKEGLKADKETGKEYFTKAAEYFKAAAEEFKKAGNVVGAGYAESKAERAKEAAELL | not found
design_599_7ce25d4d-e004-4b84-a16f-baf856d943ab_80_dldesign_0_cycle1_af2pred (protein) SKAAEKAEAQKAKEEATKAAEEAAKEAKKAGLEDLAKYLENAKKTADAKAQASSDPAEAKKYYEKYKATATRLLEDLKKAE | not found
design_599_7ce25d4d-e004-4b84-a16f-baf856d943ab_718_dldesign_0_cycle1_af2pred (protein) SELTEKVNKEADELRKRAREIGETARRLAEEAAKHDPAAAEEIRRLASLSIQKLFEGDEEEAERYWEEAVALAKAAVA | not found
design_598_15ab41e9-cad4-4381-8935-81f74b313fe8_2180_dldesign_0_cycle1_af2pred (protein) AEAAEKAAAKAVINEAYDLLGSSTAEEALKYAEEKAKEAKAAGKKIVADAAEKTAKVLKRIAEDEKEAKK | not found
design_599_7ce25d4d-e004-4b84-a16f-baf856d943ab_451_dldesign_0_cycle1_af2pred (protein) EKITAVNEAEAYLEALKHAAEVLTKIDPSLKPEAEKAIKEGEKLVKEAKEGNAETAKKAAEEIRKLLKEVIELGKKAKA | not found
design_598_15ab41e9-cad4-4381-8935-81f74b313fe8_2011_dldesign_0_cycle1_af2pred (protein) KLEEYKKKIKEKAKEMGKSLDPEERKKLLEEIKKLAKEASKELGEKEEIEKFAAEEAHEGLEQASENRFKS | not found
design_599_7ce25d4d-e004-4b84-a16f-baf856d943ab_441_dldesign_0_cycle1_af2pred (protein) GKKEEAEKKMKKAYEKMKKLAEEAGKAKDPKEAYEYLLKIEEVGAEAINYAAKIGDKETAREAAKKYRELFREAVKKAQAAGKA | not found
design_599_7ce25d4d-e004-4b84-a16f-baf856d943ab_519_dldesign_0_cycle1_af2pred (protein) MEAALEALKKAAAEAANLVYDAADIGAEEAEKAAKEAIKKIKDTATPELAPLAKEYAEKLGKTAERLIENNKYGEELKK | not found
design_599_7ce25d4d-e004-4b84-a16f-baf856d943ab_135_dldesign_0_cycle1_af2pred (protein) MEEEEGEKKVEEAKKKLSAALYEYADMSVNEETLKEGRKKVEEAVKEALELGKKSTPETAEKLKKAAEKALKVAERIEEAS | not found
design_599_7ce25d4d-e004-4b84-a16f-baf856d943ab_160_dldesign_0_cycle1_af2pred (protein) AVKEQTEKTVAATRAAAEAVPEYGEELEKGARVIERLVKDGFLEGAIDVANAIAKFSREVAAEVSEEQAAILKEAADLAEELAKLAK | not found
design_599_7ce25d4d-e004-4b84-a16f-baf856d943ab_929_dldesign_0_cycle1_af2pred (protein) GLDAVTDALAEAFYASREIEKIDPELGKELLEYAKELAKKAIAGTPEAAKKLAEEIKKKTEEKLKEAEEKAKKE | not found
design_599_7ce25d4d-e004-4b84-a16f-baf856d943ab_1040_dldesign_0_cycle1_af2pred (protein) EKLKERYKAAAKNLEKAAESKDKNEAKALIGRAEALALNASADPAAPEIAKLADEALEAVYKDLEKGKELAKKAAEKAKEAAA | not found
design_599_7ce25d4d-e004-4b84-a16f-baf856d943ab_360_dldesign_0_cycle1_af2pred (protein) TAAITEARDAAVEARGDVELAKAKNAKAEEYEKAAKKAEEAKKKLKEVLETVELSEEERETAERMIEAMERAAEEARKLAKEKK | not found
design_599_7ce25d4d-e004-4b84-a16f-baf856d943ab_845_dldesign_0_cycle1_af2pred (protein) NELEKAAKAAEAVAKALRAAAEAGPTPESLAAVEALAKEAAKVDEAAADIARAAVAAARADPARAAEALRRGARIAKRLAEDYKKAI | not found
design_599_7ce25d4d-e004-4b84-a16f-baf856d943ab_506_dldesign_0_cycle1_af2pred (protein) MEEEKKAIEEAKERAKEIAEKAVKEAKKAKTPKEISEAIREMVRKLRELVKEVREKYSEETAEKVKEIAAKERLKAVDEIAAAK | not found
design_599_7ce25d4d-e004-4b84-a16f-baf856d943ab_358_dldesign_0_cycle1_af2pred (protein) HMKYIELLDRINKVSKELQEAYKEASKDPENKPKVEELAKEASELRDKGYDEPEKAEEYLKKMEELAKEMKKLAKE | not found
